This is a sample that favours compounds with a hit; in the whole collection about 21% have one here.
Cycloheximide cs = affects cycloheximide protein synthesis inhibition readout, counter-screen | cell reporter, cycloheximide protein synthesis inhibition counterscreen | max response, % | 300,000 compounds, 12% hits | AID 2314; in the data active means max response mostly above about 13%, no sharp cut-off; inactive means mostly below about 14%; further: read at 38.3 µM for the half of the compounds with a filed dose
Pf growth 96h = P. falciparum growth inhibition at 96 hours. P. falciparum luciferase reporter growth, 96 h. Potency, µM (highest dose often 28.7 µM), usual class: inhibitors. 320,000 compounds, 6.9% hits. AID 504834
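P. falciparum expressing integrated firefly luciferase, in erythrocytes at 2% hematocrit, 0.05% parasitemia, incubated with compounds 96 h at 37 C, 5% CO2. Growth inhibition read as loss of luminescence; two-generation exposure targets delayed-death apicoplast inhibitors.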
Pf growth 48h = P. falciparum growth inhibition at 48 hours (one generation); P. falciparum luciferase growth in erythrocytes, 48 h; Potency, µM (doses to about 28.7 µM), hits mostly inhibitors; 310,000 compounds, 5.9% hits; AID 504832
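Read-out is firefly luciferase luminescence from an integrated reporter in P. falciparum, so falling signal marks reduced parasite growth. Infected erythrocytes were at 2% hematocrit and 0.1% parasitemia (final) in Albumax-supplemented RPMI 1640.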
Shiga toxin inh = inhibitors of Shiga toxin in Vero cells; Vero cells, Shiga toxin protein synthesis inhibition reporter; inhibition, % at 38.7 µM; 290,000 compounds, 9.2% hits; AID 2315; in the data active means inhibition mostly above about 28%, no sharp cut-off; inactive means mostly below about 43%
HCV inhibitor = blocks hepatitis C virus; AID 651820; 340,000 compounds, 3.4% hits; Huh7.5.1 HCVcc-Cre infection, luciferase reporter, 44 h; Potency, µM (top dose mostly 41.8 µM), most hits filed as inhibitors
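Infectious HCVcc-Cre (~0.5 moi) was added to cells just after compound, with cells seeded 4 h earlier at 1,000 per well. Luciferase activity after 44 h culture reported infection; substrate was incubated 15 min at room temperature before reading.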
HCMV antiviral = inhibitors of human cytomegalovirus. AID 1259415. activity change, negative = inhibition, % at 57.5 µM. 410,000 compounds, 4.5% hits. HFF cells, HCMV-luciferase reporter, 72 h; active compounds read low; in the data active means activity change below about -60%; inconclusive means no clear call, values can overlap the other calls; inactive means above about -39%
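Two compound doses tested in HFFs infected with HCMV-luciferase, MOI 1 PFU/cell, 72 h at 37C. Lysate luminescence read with OneGlo; data normalized against buffer-only and 10uM Salinomycin inhibitor controls.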
A number is an active result; – = inactive; ? = inconclusive; · = no result given; + = active, no number; ! = not active in a repeat. Unless noted, the call rests on the fitted dose curve; in most records, active means well fitted inhibition curve with a large enough effect; inconclusive means small, poorly fitted or top-dose-only effect, or another doubt; inactive means no such curve, though single readings can be large or run the other way.

SMILES	Cycloheximide cs	Pf growth 96h	Pf growth 48h	Shiga toxin inh	HCV inhibitor	HCMV antiviral
COC(=O)CSc1nc2sc3c(c2c(=O)n1-c1ccc(OC)cc1)CCN(C)C3	–	5.2µM	6.6µM	–	–	–
COc1cccc(C(=O)/C(C#N)=N/Nc2cccc(-c3ccnc(C)n3)c2)c1	–	?	?	–	–	–
COc1ccc(CNC(=O)CN(C(=O)c2csnn2)c2ccc(C(C)=O)cc2)cc1	–	–	10µM	–	–	–
CC(C)OC(=O)c1c(NC(=O)CCn2nnc3ccccc32)sc2c1CCCC2	–	–	–	–	?	–
COC(=O)C1=C(CSc2nc3c(cc2C#N)CN(C)CC3)OC(N)=C(C#N)C1c1ccccc1F (stereo unspecified)	–	12µM	?	–	?	·
Cn1cc(SCC(=O)Nc2nccs2)c2ccccc21	40	–	–	83	–	–
O=C(COc1ccc(Cl)cc1Cl)Nc1ccc(Cl)cn1	30	?	·	92	–	–
O=C(CCCCCn1c(=O)[nH]c2ccsc2c1=O)N1CCCCC1	–	?	12µM	–	–	–
CCOc1cc2c(cc1OCC)C(c1ccc(OC)cc1)N(c1ccccc1)C(=O)C2 (stereo unspecified)	–	–	?	–	–	–
O=P(O)(O)OC1[C@H](O)[C@H](OP(=O)(O)O)C(OP(=O)(O)O)[C@H](OP(=O)(O)O)[C@H]1O (stereo partly specified)	–	·	·	–	·	·
CN(C(=O)C1CCC(=O)N(C2CC2)C1)C1CCCCC1 (stereo unspecified)	–	–	–	–	–	–
c1ccc2c(c1)NC(c1ccncc1)n1c-2nc2ccccc21 (stereo unspecified)	–	–	2.62µM	–	?	–
COC(=O)c1cc2sc(C)cc2n1CC(=O)Nc1ccc(C)c(C)c1	·	·	·	·	·	–
O=C1CCCc2cc(S(=O)(=O)N3CCCC(C(=O)Nc4ccc(F)c(Cl)c4)C3)ccc2N1 (stereo unspecified)	·	·	·	·	·	–
CN1CCN(C(=O)/C(=C/c2ccc([N+](=O)[O-])cc2)NC(=O)c2ccccc2)CC1	–	–	–	–	–	–
c1cncc(-c2nc(NCc3cccs3)c3ccccc3n2)c1	–	13.1µM	?	–	–	?
Nc1c(C(=O)N/N=C/c2ccc([N+](=O)[O-])cc2)sc2nnc(-c3ccccc3)c(-c3ccccc3)c12	–	–	–	–	–	·
O=C(O)c1ccc(NC2OC[C@@H](O)[C@H](O)[C@H]2O)cc1 (stereo partly specified)	·	–	?	·	–	–
COc1ccc(CCCNC(=O)C2CCC(=O)N(CCCN3CCCC3=O)C2)cc1 (stereo unspecified)	–	–	–	–	–	–
COC(=O)c1cc2c(cc1NC(=O)c1cnn(-c3ccc(C)cc3)c1-n1cccc1)OCO2	·	·	·	·	·	–
CC(=O)N1CCc2cc(S(=O)(=O)NC(Cc3ccccc3)C(=O)O)ccc21 (stereo unspecified)	–	17µM	–	–	–	–
CC(C)COc1ccc(C(=O)N2CCN(CCc3ccccn3)CC2)cc1	·	·	·	·	·	–
C=CCn1cc(C(=O)NCCN(CC)CC)c(=O)c2cc(S(=O)(=O)N3CCCCCC3)ccc21	–	8.3µM	10µM	–	–	–
N#CC1(NC(=O)CN2c3cccc4cccc(c34)S2(=O)=O)CCCCC1	·	?	–	·	–	–
COc1ccc(Cn2c(=O)sc3ccccc32)cc1	–	·	–	–	–	–
SMILES	Cycloheximide cs	Pf growth 96h	Pf growth 48h	Shiga toxin inh	HCV inhibitor	HCMV antiviral
CC1CCCCC1NC(=O)CCCn1c(=S)[nH]c2ccccc2c1=O (stereo unspecified)	–	14.7µM	?	–	?	–
CC1Oc2ccccc2N(CC(=O)c2ccccc2)C1=O (stereo unspecified)	23	?	–	–	–	–
CCCCCCSc1ccc(-c2nc3ccc(Cl)cn3c2NCCCC)cc1OC	·	·	·	·	–	–
O=C(C[n+]1ccccc1)N1c2ccccc2Sc2ccccc21	–	–	?	–	?	-75
CNc1ccc(-c2cc(OC)ccc2OC)cn1	·	·	·	·	·	–
CCCOc1ccc(Cc2c(Cl)nc(SC)nc2OC)cc1	–	–	–	–	–	–
CCc1nc2c(OCc3ccc(C(=O)N(C)C)cc3)cccn2c1N(C)C(=O)Nc1ccccc1OC	·	·	·	·	·	–
Cc1ccc(-c2noc(CCC(=O)Nc3cccc(C#N)c3)n2)cc1	34	?	?	34	?	–
CCCCCC(=O)Nc1cc(S(=O)(=O)N2CCOCC2)ccc1N1CCCC1	–	–	–	–	·	–
CCCCCn1c(CN2CCN(Cc3ccccc3)CC2)nc2c1c(=O)[nH]c(=O)n2C	–	?	–	–	–	-69
CCCCNC(=S)N/N=C/c1ccccc1F	16	–	–	–	?	–
COc1ccccc1NC(=O)N1CCC(c2nc3cc(C)c(C)cc3[nH]2)CC1	–	–	?	–	?	-64
CC(C)(C)c1ccc(-c2nnc(N)s2)cc1	59	–	–	80	–	–
COc1ccc(-c2nncnn2)cc1	–	6.6µM	?	–	–	·
O=C(O)c1cccc(-c2ccc(/C=N/NC(=O)C3COc4ccccc4O3)o2)c1 (stereo unspecified)	56	–	–	+	–	–
Cc1nc(CN(C)C(=O)C2CCC(=O)N(CCc3cccc(F)c3)C2)cs1 (stereo unspecified)	–	–	–	–	–	?
COc1ccc(N=C2SC(CC(=O)Nc3ccccc3)C(=O)N2CC2CCCO2)cc1 (stereo unspecified)	–	?	12µM	–	–	–
CC(C)CN(CCCNC(=O)c1cc(=O)[nH]c2ccc(S(=O)(=O)N3CCCC3)cc12)CC(C)C	·	·	·	·	·	-68
CCCCn1c(SCC(=O)NCCCOC)nc2c(sc3ccccc32)c1=O	–	·	·	–	·	–
CC(Sc1ccc(Cl)cc1)C(=O)NNC(=O)c1csc(N2CCOCC2)n1 (stereo unspecified)	–	–	–	–	–	–
COc1ccc(C(CNC(=O)C(CCSC)NC(=O)c2ccccc2Cl)N2CCCCC2)cc1 (stereo unspecified)	·	?	7.38µM	·	–	–
Cc1ccc(NC(=O)c2cccc(S(=O)(=O)N3CCCC3)c2)nc1	·	–	–	·	–	–
O=C(OCC(F)(F)F)c1cccc(COc2ccc3ccccc3c2)c1	82.3	–	·	139.9	–	–
Cc1ccc(O)c(N=Cc2sc3ccccc3c2Cl)c1	45.2	?	?	73.1	–	–
O=c1c2[nH]c3cccc(Cl)c3c2ncn1CC1CCCO1 (stereo unspecified)	23	–	–	49	–	–
SMILES	Cycloheximide cs	Pf growth 96h	Pf growth 48h	Shiga toxin inh	HCV inhibitor	HCMV antiviral
CCCN(CCC)CCNC(=O)c1cc2c(-c3ccc(Cl)cc3)nn(C)c2s1	–	–	0.47µM	–	8.9µM	?
COc1ccc(/[N+]([O-])=C/c2ccco2)cc1	·	–	–	·	?	–
CCN(CC)c1ccc(S(=O)(=O)N2CCOCC2)cc1NC(=O)CN1CCc2ccccc2C1	–	?	10µM	–	?	-70
COC(=O)c1sc(N)c(C(=O)OC)c1COC(=O)CCNS(=O)(=O)c1ccc(C)cc1	–	10.4µM	?	–	?	–
NC(=O)[C@@H]1CCCN1C(=O)c1ccc2oc(CCc3ccccc3)nc2c1	43.3	–	–	40.2	·	–
COC(OC)C1Nc2ccccc2C(=O)N1c1ccc(F)cc1 (stereo unspecified)	·	–	?	·	–	–

Screening results from PubChem.
